6 compounds from ChEMBL document CHEMBL1961873, “Compounds: GSK PKIS; Assays: Nanosyn kinase panel” (2012) can be followed below.

For test [1], the target named is T1, Tyrosine-protein kinase ITK/TSK (Homo sapiens) (UniProt Q08881).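 Further: values are mean percent inhibition of ITK from the GSK PKIS screen.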
T1 sequence (whole entry): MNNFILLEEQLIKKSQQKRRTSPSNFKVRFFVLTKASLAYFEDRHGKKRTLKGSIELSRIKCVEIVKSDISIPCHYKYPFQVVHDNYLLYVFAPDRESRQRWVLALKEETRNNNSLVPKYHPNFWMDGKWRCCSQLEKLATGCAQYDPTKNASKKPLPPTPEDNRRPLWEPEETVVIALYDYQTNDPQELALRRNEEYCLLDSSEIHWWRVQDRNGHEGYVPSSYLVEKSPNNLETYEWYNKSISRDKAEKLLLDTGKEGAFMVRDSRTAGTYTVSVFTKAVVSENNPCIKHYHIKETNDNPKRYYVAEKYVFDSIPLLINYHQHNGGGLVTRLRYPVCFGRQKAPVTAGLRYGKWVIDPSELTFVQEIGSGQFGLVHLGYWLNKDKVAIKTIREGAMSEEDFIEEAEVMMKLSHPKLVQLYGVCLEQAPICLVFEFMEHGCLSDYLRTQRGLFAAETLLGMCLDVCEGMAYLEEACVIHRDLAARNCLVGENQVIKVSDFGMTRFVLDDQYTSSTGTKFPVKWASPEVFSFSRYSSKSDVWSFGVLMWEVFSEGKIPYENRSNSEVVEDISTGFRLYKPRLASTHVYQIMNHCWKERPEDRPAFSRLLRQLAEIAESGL
As to conditions: at 1 µM.

The target of test [2] is Tyrosine-protein kinase JAK1 (Homo sapiens) (UniProt P23458). As to conditions: at 0.1 µM.
The target is the same in test [3]. Conditions: at 1 µM.
For test [4], the target named is Tyrosine-protein kinase JAK2 (Homo sapiens) (UniProt O60674). Conditions: at 0.1 µM.
Tyrosine-protein kinase JAK2 (Homo sapiens), sequence (O60674 whole entry): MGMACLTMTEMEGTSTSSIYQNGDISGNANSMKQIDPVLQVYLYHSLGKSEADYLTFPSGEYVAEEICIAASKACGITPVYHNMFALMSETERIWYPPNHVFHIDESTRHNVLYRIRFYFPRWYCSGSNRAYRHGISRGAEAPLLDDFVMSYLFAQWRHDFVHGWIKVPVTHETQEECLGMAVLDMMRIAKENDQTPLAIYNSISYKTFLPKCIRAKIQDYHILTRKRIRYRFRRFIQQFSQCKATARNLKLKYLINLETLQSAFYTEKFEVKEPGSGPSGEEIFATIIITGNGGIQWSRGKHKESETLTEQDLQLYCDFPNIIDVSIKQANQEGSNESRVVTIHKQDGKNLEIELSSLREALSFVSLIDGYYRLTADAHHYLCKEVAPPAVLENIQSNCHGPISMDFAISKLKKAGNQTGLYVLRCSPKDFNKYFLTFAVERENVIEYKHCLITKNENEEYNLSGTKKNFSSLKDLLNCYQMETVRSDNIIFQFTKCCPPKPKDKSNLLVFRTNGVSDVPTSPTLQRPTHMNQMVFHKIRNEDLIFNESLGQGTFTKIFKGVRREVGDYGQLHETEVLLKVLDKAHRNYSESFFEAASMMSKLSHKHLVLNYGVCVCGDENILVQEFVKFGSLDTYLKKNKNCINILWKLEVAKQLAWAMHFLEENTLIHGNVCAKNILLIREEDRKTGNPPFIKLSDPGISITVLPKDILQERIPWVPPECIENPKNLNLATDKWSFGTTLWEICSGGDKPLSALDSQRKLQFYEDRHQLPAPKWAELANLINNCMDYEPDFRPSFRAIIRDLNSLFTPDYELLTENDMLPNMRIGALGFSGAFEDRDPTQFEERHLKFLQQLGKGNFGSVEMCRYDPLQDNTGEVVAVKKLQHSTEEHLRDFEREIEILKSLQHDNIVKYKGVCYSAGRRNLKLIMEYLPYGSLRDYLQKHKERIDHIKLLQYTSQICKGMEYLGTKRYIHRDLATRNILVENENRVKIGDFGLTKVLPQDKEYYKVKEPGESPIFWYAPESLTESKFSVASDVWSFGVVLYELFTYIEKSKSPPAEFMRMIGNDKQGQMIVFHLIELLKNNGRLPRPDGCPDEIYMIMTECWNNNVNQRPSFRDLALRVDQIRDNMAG
Test [5] has the same target. Conditions: at 1 µM.
Test [6] concerns the target T2, Tyrosine-protein kinase JAK3 (Homo sapiens) (UniProt P52333).
T2 sequence (whole entry): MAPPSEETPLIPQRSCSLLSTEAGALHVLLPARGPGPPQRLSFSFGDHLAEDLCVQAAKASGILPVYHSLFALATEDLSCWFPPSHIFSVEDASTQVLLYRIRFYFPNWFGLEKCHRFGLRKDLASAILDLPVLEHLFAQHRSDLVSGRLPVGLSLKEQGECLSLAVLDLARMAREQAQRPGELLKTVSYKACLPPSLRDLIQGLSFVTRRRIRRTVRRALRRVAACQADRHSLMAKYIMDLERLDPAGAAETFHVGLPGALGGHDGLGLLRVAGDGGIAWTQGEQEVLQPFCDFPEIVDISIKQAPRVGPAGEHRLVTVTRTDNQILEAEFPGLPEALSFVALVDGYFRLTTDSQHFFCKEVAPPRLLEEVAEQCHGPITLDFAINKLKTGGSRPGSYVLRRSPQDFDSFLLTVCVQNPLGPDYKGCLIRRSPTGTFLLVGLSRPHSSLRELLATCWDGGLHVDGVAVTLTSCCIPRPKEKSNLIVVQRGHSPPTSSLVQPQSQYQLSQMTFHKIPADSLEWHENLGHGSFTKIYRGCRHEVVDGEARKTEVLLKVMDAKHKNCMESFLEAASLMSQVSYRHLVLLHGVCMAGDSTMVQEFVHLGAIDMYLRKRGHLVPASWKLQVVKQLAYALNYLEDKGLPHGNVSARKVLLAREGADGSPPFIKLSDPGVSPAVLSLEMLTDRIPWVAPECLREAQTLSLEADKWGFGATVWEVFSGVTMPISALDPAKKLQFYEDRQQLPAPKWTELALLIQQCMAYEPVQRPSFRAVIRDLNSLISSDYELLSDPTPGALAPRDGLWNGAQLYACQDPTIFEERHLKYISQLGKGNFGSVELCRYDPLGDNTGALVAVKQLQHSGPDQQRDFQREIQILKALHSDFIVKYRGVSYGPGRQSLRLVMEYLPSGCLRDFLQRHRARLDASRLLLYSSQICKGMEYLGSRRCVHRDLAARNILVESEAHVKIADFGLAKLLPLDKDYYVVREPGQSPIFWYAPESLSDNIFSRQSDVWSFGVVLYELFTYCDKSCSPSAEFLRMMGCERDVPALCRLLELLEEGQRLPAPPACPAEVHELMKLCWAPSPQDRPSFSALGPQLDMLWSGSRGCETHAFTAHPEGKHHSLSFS
Conditions: at 0.1 µM.

Test [7] deals with T2, Tyrosine-protein kinase JAK3 (Homo sapiens). As to conditions: at 1 µM.
Test [8] addresses Vascular endothelial growth factor receptor 2 (Homo sapiens) (UniProt P35968). Conditions: at 0.1 µM.
Test [9] has the same target. Conditions: at 1 µM.
The target of test [10] is Mast/stem cell growth factor receptor Kit (Homo sapiens) (UniProt P10721). Conditions: at 0.1 µM.
Mast/stem cell growth factor receptor Kit (Homo sapiens), sequence (P10721 whole entry): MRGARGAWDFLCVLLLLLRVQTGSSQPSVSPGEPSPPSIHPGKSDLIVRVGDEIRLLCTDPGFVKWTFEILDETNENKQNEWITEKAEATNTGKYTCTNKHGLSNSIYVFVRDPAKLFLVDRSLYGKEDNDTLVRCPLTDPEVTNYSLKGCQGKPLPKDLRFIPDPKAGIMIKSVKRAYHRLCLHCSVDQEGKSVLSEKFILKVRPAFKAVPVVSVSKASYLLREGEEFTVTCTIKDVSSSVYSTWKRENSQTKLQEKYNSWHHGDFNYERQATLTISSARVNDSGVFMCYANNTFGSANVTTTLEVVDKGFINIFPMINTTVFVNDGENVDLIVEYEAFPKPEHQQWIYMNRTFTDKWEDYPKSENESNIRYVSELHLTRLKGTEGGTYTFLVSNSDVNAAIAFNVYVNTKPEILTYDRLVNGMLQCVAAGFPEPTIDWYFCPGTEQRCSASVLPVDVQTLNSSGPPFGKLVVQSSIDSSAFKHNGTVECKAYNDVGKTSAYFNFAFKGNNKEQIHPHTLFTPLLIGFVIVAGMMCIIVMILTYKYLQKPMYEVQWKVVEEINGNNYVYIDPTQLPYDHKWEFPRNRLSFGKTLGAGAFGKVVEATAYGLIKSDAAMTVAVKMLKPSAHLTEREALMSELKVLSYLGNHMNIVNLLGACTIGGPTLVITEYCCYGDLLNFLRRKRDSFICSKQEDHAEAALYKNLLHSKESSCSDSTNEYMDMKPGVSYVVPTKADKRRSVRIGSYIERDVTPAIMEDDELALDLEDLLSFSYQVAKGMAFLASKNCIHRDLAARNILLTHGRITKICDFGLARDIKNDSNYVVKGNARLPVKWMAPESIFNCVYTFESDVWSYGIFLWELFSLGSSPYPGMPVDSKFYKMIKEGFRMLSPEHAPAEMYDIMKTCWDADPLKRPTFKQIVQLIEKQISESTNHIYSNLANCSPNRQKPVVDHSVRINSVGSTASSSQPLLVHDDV
Test [11] shares this target. As to conditions: at 1 µM.
Test [12] has as its system Mast/stem cell growth factor receptor Kit (Homo sapiens), P10721 [D816V]. Conditions: at 0.1 µM.
The test system is the same in test [13]. Conditions: at 1 µM.
The subject of test [14] is Mast/stem cell growth factor receptor Kit (Homo sapiens), P10721 [T670I]. As to conditions: at 0.1 µM.
Test [15] shares this test system. Conditions: at 1 µM.
Test [16] concerns Mast/stem cell growth factor receptor Kit (Homo sapiens), P10721 [V560G]. Conditions: at 0.1 µM.
Mast/stem cell growth factor receptor Kit (Homo sapiens), P10721 [V560G], sequence (P10721 whole entry V560G): as the sequence (P10721 whole entry) above, with V560G counted along it
For test [17] the test system is unchanged. As to conditions: at 1 µM.
In test [18] the target is Tyrosine-protein kinase Lck (Homo sapiens) (UniProt P06239). As to conditions: at 0.1 µM.
Tyrosine-protein kinase Lck (Homo sapiens), sequence (P06239 2-509 limits assumed): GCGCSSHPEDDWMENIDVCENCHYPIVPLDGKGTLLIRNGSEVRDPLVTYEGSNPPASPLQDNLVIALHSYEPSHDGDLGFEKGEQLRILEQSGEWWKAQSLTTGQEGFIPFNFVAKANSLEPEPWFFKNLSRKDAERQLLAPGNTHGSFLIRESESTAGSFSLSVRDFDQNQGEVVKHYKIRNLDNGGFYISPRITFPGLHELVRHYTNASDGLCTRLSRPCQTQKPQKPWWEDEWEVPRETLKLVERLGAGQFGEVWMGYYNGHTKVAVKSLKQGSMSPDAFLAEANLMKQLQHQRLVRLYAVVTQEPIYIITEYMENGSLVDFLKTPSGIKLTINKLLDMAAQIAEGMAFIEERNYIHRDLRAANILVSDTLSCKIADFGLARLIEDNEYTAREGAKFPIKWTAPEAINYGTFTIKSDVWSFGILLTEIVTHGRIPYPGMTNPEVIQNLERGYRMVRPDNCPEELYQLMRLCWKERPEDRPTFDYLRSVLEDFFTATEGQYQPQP
For test [19] the target is unchanged. As to conditions: at 1 µM.
Test [20] concerns the target Leukocyte tyrosine kinase receptor (Homo sapiens) (UniProt P29376). As to conditions: at 0.1 µM.

Mast/stem cell growth factor receptor Kit (Homo sapiens), P10721 [T670I], sequence (P10721 whole entry T670I): as the sequence (P10721 whole entry) above, with T670I counted along it
Vascular endothelial growth factor receptor 2 (Homo sapiens), sequence (P35968 whole entry): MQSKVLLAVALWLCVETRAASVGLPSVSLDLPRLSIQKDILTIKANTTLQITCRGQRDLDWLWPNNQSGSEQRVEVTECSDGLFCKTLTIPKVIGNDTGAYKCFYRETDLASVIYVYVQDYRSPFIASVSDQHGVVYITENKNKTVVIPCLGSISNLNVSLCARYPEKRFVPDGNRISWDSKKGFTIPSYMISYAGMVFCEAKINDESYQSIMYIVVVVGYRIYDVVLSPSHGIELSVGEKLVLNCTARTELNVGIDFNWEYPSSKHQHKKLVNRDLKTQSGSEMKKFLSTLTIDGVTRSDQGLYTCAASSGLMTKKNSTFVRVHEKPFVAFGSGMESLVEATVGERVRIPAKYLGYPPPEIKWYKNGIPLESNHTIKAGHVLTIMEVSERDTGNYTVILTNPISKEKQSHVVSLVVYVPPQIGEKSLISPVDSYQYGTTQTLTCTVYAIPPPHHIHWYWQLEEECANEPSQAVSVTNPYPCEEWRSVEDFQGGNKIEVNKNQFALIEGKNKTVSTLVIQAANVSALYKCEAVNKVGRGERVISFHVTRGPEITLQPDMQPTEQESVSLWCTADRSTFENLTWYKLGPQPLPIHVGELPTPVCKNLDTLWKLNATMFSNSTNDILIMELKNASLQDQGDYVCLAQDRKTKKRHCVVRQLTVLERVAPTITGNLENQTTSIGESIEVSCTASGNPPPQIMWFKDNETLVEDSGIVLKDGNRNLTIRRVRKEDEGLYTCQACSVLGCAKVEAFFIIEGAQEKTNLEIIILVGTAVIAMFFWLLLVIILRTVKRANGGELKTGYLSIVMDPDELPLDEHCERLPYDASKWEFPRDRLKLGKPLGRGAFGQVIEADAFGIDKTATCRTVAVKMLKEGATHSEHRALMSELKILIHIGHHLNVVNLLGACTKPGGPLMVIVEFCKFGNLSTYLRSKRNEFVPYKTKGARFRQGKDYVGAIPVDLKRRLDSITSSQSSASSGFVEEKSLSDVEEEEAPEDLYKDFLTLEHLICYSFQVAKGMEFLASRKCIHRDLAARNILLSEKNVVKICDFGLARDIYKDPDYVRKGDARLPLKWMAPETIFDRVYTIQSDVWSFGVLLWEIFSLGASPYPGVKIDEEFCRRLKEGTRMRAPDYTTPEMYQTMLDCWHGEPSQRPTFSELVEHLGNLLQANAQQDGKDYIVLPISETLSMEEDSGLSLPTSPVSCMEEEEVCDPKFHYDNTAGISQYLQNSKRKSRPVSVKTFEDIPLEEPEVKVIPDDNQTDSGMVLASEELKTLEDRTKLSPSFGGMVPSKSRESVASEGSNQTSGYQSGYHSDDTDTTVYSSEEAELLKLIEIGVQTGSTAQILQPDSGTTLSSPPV
Mast/stem cell growth factor receptor Kit (Homo sapiens), P10721 [D816V], sequence (P10721 whole entry D816V): as the sequence (P10721 whole entry) above, with D816V counted along it
Leukocyte tyrosine kinase receptor (Homo sapiens), sequence (P29376 whole entry): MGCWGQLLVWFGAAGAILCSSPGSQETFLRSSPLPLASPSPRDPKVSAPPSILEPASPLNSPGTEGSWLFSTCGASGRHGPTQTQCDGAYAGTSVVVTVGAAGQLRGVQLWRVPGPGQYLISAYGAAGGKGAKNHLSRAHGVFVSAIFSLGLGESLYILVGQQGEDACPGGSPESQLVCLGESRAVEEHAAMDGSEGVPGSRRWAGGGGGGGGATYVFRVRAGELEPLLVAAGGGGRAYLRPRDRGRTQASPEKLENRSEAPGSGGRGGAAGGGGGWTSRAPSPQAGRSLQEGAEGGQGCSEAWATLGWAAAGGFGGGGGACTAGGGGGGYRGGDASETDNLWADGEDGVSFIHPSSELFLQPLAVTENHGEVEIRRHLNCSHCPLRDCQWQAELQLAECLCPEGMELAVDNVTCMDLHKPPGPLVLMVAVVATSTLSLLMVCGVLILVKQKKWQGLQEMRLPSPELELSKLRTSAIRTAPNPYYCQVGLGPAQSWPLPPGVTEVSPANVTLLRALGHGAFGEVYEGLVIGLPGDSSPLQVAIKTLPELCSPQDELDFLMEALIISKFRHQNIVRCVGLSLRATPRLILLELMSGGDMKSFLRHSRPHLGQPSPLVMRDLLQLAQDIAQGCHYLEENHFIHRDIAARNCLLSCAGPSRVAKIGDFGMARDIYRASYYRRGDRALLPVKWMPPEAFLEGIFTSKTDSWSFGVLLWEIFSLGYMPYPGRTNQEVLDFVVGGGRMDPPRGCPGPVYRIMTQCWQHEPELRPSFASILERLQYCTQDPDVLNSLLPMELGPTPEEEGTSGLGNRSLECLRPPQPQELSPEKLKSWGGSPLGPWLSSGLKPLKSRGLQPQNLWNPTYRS

Usually inhibition stands for the change of the read-out against control, counted positive when it falls. Regarding `NC(=O)c1ccc2c(-c3ccnc(NCCCO)n3)c(-c3ccc(F)cc3)nn2c1`, the inhibition is 1.77% in test [1]; 0.15% in [2]; 4.59% in [3]; 1.16% in [4]; 2.01% in test [5]; -1.31% in test [6]. Further, the inhibition was -0.86% in test [7]; 6.05% in test [8]; 16.6% in test [9]; 6.24% in test [10]; 25.4% in test [11]; 8.24% in test [12]. Besides, the inhibition is 1.86% in test [13]; 4.73% in [14]; 2.71% in test [15]; -0.84% in [16]; 0.77% in test [17]; 2.46% in test [18]. Besides, the inhibition in test [19] worked out at 8.13%; in [20], 4.67%.
Turning to `NS(=O)(=O)c1ccc(N/N=C2\C(=O)Nc3cccc(CCc4ccncc4)c32)cc1`, the inhibition in test [1] is 2.79%; in test [2], -0.35%; in test [3] it was 1.96%; in [4] it was 0.5%; in [5], 1.19%; in [6], 0.74%. For the same compound, the inhibition is 5.91% in test [7]; 19.6% in [8]; 46.7% in test [9]; 27% in [10]; 63.7% in [11]; 2.92% in [12]. In addition, the inhibition in [13] amounted to 5.18%; in test [14], 6.45%; in test [15], 15%; in test [16], 4.31%; in test [17], 14.1%; in test [18], 2.22%. Moreover, the inhibition in test [19] stood at 5.75%; in [20], 1.69%.
`COc1ccc(Nc2ncc(-c3ccccc3)o2)cc1OC`: the inhibition in [1] was found to be 3.7%; in test [2], 0.7%; in test [3] it was 7.81%; in test [4], 1.09%; in [5], 3.43%; in [6], 0.88%. Besides, the inhibition in test [7] is 10.7%; in test [8], 10.6%; in test [9], 44.2%; in test [10] it was 79.1%; in test [11], 95.9%; in test [12], -0.42%. Further, the inhibition in test [13] turned out to be 1.76%; in [14], 46.1%; in [15], 90.3%; in test [16], 45.7%; in test [17] it was 84.8%; in test [18] it was 2.31%. Also, the values for the inhibition in [19] and in [20] were 21.2% and 1.44%, respectively.
For the compound `O=C(Nc1n[nH]c2nnc(-c3cccnc3)cc12)C1CC1`, the inhibition in test [1] was 2.49%; in test [2], 1.49%; in test [3], 2.85%; in test [4] it was -0.35%; in [5], 0.3%; in [6], -0.15%. The inhibition in test [7] was 0.02%; in test [8], -0.85%; in test [9], 2.5%; in test [10], 1.26%; in test [11], 2.59%; in test [12] it was -1.93%. In addition, the inhibition in [13] was 1.15%; in [14] it was -0.12%; in test [15] it was 0.35%; in test [16], 2.26%; in test [17], 1.71%; in [18], 1.03%. For the same compound, the results for the inhibition in [19] and in test [20] were 3.69% and 1.26%, respectively.
Turning to `Cc1cc(O)cc(C)c1/C=C/c1cncc(C(=O)OC(C)(C)C)c1`, the inhibition in test [1] came out at 2.71%; in test [2], 1.99%; in [3] it was 7.09%; in test [4], 1.65%; in test [5] it was 3.69%; in test [6], 0.72%. Also, the inhibition in test [7] stood at 6.16%; in test [8], 4.17%; in test [9], 6%; in test [10], 38.3%; in test [11] it was 85.7%; in test [12] it was 1.84%. The inhibition in test [13] was -1.16%; in test [14], 4.32%; in [15], 2.87%; in test [16], 2.94%; in [17], 18.4%; in [18], 4.23%. Besides, the inhibition in test [19] was 26.8%; in test [20] it was 2.71%.
For the compound `Cc1ccc(-c2cc3c(NC(=O)C4CC4)ncnc3o2)cc1`, the inhibition in test [1] was 2.63%; in test [2], 2.29%; in [3] it was 1.7%; in [4], 2.06%; in test [5], 2.55%; in test [6] it was -0.9%. Further, the inhibition in test [7] stood at 2.42%; in test [8], 6.12%; in test [9], 13.4%; in [10], 8.72%; in [11] it was 32.2%; in test [12], 4.08%. The inhibition in [13] is 5.68%; in test [14], 4.38%; in test [15], 8.01%; in [16], -2.51%; in [17], 0.4%; in [18] it was 2.92%. The results for the inhibition in test [19] and in test [20] were 11.2% and 4.28%, respectively.
